# According to the supplement of paper PMC3545927:
# Some of the results follow. The true hit rate is not given.
# Target: furin, P09958
# Experiment: furin cleavage Z-score vs untreated control; higher = more cleavage, active = 3.5 or more, inactive = 1 or less, 8 variable residues between constant flanks
# Summary of the method: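 The cleavage Z-score was derived for purified furin acting on 8-mer peptides held on magnetic beads and fused to a cDNA oligonucleotide. Digests lasted 7.5, 15 or 30 min at 1:10 enzyme:substrate in 50 mM HEPES pH 7.5 with CaCl2 and NaCl. Sequencing counts of released DNA, log-transformed against furin-free reactions, were lowess-adjusted and scaled by median absolute deviation.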
# Chain of furin, P09958 (P09958 whole entry): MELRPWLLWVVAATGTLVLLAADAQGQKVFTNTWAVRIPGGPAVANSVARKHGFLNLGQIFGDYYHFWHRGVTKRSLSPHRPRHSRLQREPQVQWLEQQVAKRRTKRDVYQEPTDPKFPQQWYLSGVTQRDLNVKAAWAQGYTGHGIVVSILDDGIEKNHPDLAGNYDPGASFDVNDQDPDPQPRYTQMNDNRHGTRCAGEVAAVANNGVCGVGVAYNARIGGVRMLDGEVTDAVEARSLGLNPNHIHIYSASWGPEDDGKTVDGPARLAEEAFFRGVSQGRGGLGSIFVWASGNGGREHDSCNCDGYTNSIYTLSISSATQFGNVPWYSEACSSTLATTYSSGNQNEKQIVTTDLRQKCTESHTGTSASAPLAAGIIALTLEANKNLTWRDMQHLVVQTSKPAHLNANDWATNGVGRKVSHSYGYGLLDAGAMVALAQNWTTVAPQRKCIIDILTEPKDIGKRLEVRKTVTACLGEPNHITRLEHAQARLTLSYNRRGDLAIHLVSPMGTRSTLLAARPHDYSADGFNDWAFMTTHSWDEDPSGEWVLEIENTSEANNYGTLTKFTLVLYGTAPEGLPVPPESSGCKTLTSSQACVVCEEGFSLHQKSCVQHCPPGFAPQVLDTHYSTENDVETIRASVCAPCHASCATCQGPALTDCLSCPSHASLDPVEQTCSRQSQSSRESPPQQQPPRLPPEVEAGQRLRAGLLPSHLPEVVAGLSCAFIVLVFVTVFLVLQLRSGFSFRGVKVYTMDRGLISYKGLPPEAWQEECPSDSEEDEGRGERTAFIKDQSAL
Sequence,furin cleavage Z-score (7.5 min),furin cleavage Z-score (15 min),furin cleavage Z-score (30 min)
CAQAETAGARAGNASASA [HC828],-0.329 (inactive),0.716 (inactive),-1.08 (inactive)
CADTAACGDIAGNASASA [HC655],0.349 (inactive),-0.867 (inactive),1
CAQGWGPISYAGNASASA [HC394],1.47,0.693 (inactive),0.999 (inactive)
CASEPAPSGCAGNASASA [HC1345],-2.17 (inactive),0.166 (inactive),-1.95 (inactive)
CATTPCPGSWAGNASASA [HC80],0.174 (inactive),-1.3 (inactive),-1.39 (inactive)
CAEFTTPCSGAGNASASA [HC1967],-0.433 (inactive),-0.681 (inactive),-0.377 (inactive)
CATTPCSGSHAGNASASA [HC1935],-1.54 (inactive),-0.464 (inactive),-0.211 (inactive)
CAAFSLHSYSAGNASASA [HC1606],0.00727 (inactive),-0.749 (inactive),-0.113 (inactive)
CAQTPCSGSWAGNASASA [HC1842],-1.2 (inactive),-0.187 (inactive),-0.763 (inactive)
CACQQRFKRKAGNASASA [FS-1516],9.6 (active),8.5 (active),7.56 (active)
CARVLRSDGKAGNASASA [FS-2102],1.54,-0.134 (inactive),1.59
CARVSRSVRKAGNASASA [FS-293],2.18,4.8 (active),5.93 (active)
CARVSRLAGRAGNASASA [FS-3126],-0.719 (inactive),-0.0593 (inactive),-1.13 (inactive)
CARFGRFWKKAGNASASA [FS-2921],-0.769 (inactive),0.759 (inactive),-0.706 (inactive)
CAAAFRFKRKAGNASASA [FS-1109],9.75 (active),11.5 (active),9.51 (active)
CADVFVLNNTAGNASASA [HC428],0.596 (inactive),0.292 (inactive),1.32
CAEFVTSTWVAGNASASA [HC2167],0.46 (inactive),-0.556 (inactive),1.32
CASTRCSAHLAGNASASA [HC2513],-0.269 (inactive),0.477 (inactive),0.507 (inactive)
CAADVVDGAGAGNASASA [CS8],0.136 (inactive),0.768 (inactive),-0.146 (inactive)
CATVSSEANAAGNASASA [HC1364],-0.827 (inactive),-1.5 (inactive),-0.39 (inactive)
CAGWIRSRKAAGNASASA [FS-1529],-0.333 (inactive),0.0867 (inactive),1.14
CAGPQRQKKAAGNASASA [FS-1201],-1.12 (inactive),-0.885 (inactive),1.12

Sequence,furin cleavage Z-score (7.5 min),furin cleavage Z-score (15 min),furin cleavage Z-score (30 min)
CAGPSRFRKAAGNASASA [FS-162],5.12 (active),5.93 (active),5.05 (active)
CAWPHRSRKAAGNASASA [FS-574],0.887 (inactive),1.32,-0.0044 (inactive)
CATVSRFRKAAGNASASA [FS-731],4.07 (active),6.77 (active),7.8 (active)
CAEVVLSTWVAGNASASA [HC124],-1.79 (inactive),0.00773 (inactive),-0.313 (inactive)
CATPLPAPNYAGNASASA [HC1196],-2.54 (inactive),-0.301 (inactive),-1.86 (inactive)
CAAPAVQTNWAGNASASA [HC1034],0.577 (inactive),-0.967 (inactive),-0.703 (inactive)
CASFSIFLLAAGNASASA [HC247],0.168 (inactive),-0.433 (inactive),-0.472 (inactive)
CARKLRSLEQAGNASASA [FS-3193],8.09 (active),8.14 (active),8.28 (active)
CARALRSATQAGNASASA [FS-3182],-0.644 (inactive),-0.755 (inactive),1.8
CARKLRDVLQAGNASASA [FS-2215],2.04,4.73 (active),4.95 (active)
CARKLRGETVAGNASASA [FS-2969],-1.81 (inactive),-0.954 (inactive),-0.18 (inactive)
CARLSRDSLQAGNASASA [FS-2998],-0.269 (inactive),-1.05 (inactive),1.09
CARDRRRLEQAGNASASA [FS-2483],-1.86 (inactive),0.963 (inactive),-0.511 (inactive)
CASNPCSAHLAGNASASA [HC2501],0.199 (inactive),0.64 (inactive),0.644 (inactive)
CASLERHLRSAGNASASA [FS-1413],3.94 (active),4.91 (active),3.46
CAIRFRHLRSAGNASASA [FS-1536],2.94,3.49,3.84 (active)
CAGDNRHLRSAGNASASA [FS-779],0.602 (inactive),0.112 (inactive),-0.651 (inactive)
CAYRARQRRAAGNASASA [FS-1295],6.02 (active),5.59 (active),4.76 (active)
CANTARQRRAAGNASASA [FS-1548],10.2 (active),11.6 (active),8.92 (active)
CAYRARLSRGAGNASASA [FS-636],0.776 (inactive),2.55,2.96
CATTPCSGYWAGNASASA [HC1909],0.299 (inactive),1.62,-0.123 (inactive)
